Source: PubChem
Rows were chosen to be rich in hits. Some 9.5% of all compounds tested hit in one or more screens of this group.
NS1 inh: qHTS Assay for Inhibitors of Influenza NS1 Protein Function | AID 2326, 2010 | Potency, µM (titrated, usually from 46.1 µM) | 270,000 tested, 0.4% active; further: actives are rising curves; nearly all actives have a fitted effect of over 50% in size
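Recovery from NS1-induced slow growth read by OD600 in budding yeast switched to galactose assay medium (pH 6.0, -URA) at 1:100 dilution. Compound 23 nl per well; the matching strain lacking NS1 serves as control.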
Pf growth 48h: Primary qHTS for delayed death inhibitors of the malarial parasite plastid, 48 hour incubation | 310,000 tested, 5.9% active | P. falciparum luciferase growth in erythrocytes, 48 h | Potency, µM (top dose mostly 28.7 µM), hits mostly inhibitors | AID 504832, 2011; active means well fitted inhibition curve with a large enough effect; inconclusive means small, poorly fitted or top-dose-only effect, or another doubt; inactive means no such curve, though single readings can be large or run the other way
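Here the parasites carry a stable luciferase gene and grow inside erythrocytes in Albumax-based RPMI medium with compound for one erythrocytic cycle. Activity is scored as loss of luminescent signal.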
RE007 growth inh: qHTS Assay for Inhibitors of the HIV-1 protein Vpr | S. pombe RE007 Vpr strain, BacTiter-Glo ATP luminescence, 24 h | Potency, µM (top dose mostly 92.2 µM), actives largely listed as inhibitors | 360,000 tested, 0.21% active | AID 651644, 2012; active means well fitted falling curve with a large enough effect; inconclusive means small, poorly fitted or top-dose-only effect; inactive means no such curve, though single readings can be large or run the other way; further: nearly all actives have a fitted effect of over 50% in size
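Fission yeast strain RE007, carrying one chromosomally integrated HIV-1 vpr copy, was seeded at OD 0.01 in PMG+AL medium with 23 nL pinned compound. After 24 h at 30 °C and 99% humidity, viability was read by BacTiter-Glo luminescence.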
SARS PLP yeast: qHTS of Yeast-based Assay for SARS-CoV PLP; Potency, µM (highest dose often 32.9 µM), most hits filed as activators; AID 485353, 2010; S. cerevisiae expressing SARS-CoV PLpro, growth rescue; 330,000 tested, 0.19% active; further: nearly all actives have a fitted effect of over 55% in size
Pf growth 96h: Primary qHTS for delayed death inhibitors of the malarial parasite plastid, 96 hour incubation; P. falciparum luciferase reporter growth, 96 h; Potency, µM (highest dose often 28.7 µM), most hits filed as inhibitors; 320,000 tested, 6.9% active; active means well fitted inhibition curve with a large enough effect; inconclusive means small, poorly fitted or top-dose-only effect, or another doubt; inactive means no such curve, though single readings can be large or run the other way
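Cell-based qHTS: luciferase-tagged P. falciparum in erythrocytes (2% hematocrit, 0.05% parasitemia final) incubated with compounds for 96 hours, 37 C, 5% CO2; luciferase detection reagent then added and luminescence measured.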
Numbers stand for hits; . = inactive; ? = inconclusive; / = not tested or not shown; [ ] = dose if it differs, or a comment. Unless noted, the call rests on the fitted dose curve.

SMILES	NS1 inh	Pf growth 48h	RE007 growth inh	SARS PLP yeast	Pf growth 96h
COc1ccc(C(=O)N2CCN(c3nc(C4CC4)nc4sc(C)c(C)c34)CC2)cc1	.	11.7µM	.	.	.
C=CCN1C[C@@H](C)N([C@H](c2ccc(C(=O)N(CC)CC)cc2)c2cccc(OC)c2)C[C@@H]1C	.	/	/	/	/
COc1ccc(CC(=O)NCC2CCCN(Cc3ccc(OC)cc3F)C2)cc1 (configuration not stated)	.	.	.	?	9.3µM
C1=CC2c3ccccc3NC(c3ccncc3)C2C1 (configuration not stated)	?	?	.	.	13.1µM
Cc1cc(S(=O)(=O)NCCCN2CCOCC2)c(Cl)cc1Cl	.	.	.	.	.
Cc1ccc(C)c(OCCCCn2ccnc2)c1	.	/	.	.	13µM
COc1ccccc1CC1/C(=N/O)C2CCN1CC2 (configuration not stated)	.	.	.	.	?
CCOc1ccccc1CN1CCNC(=O)C1CC(=O)NCc1nc(C)cs1 (configuration not stated)	.	.	.	?	9.28µM
COc1ccc(-c2cnc(SCC(=O)Nc3cc(C)on3)n2Cc2ccco2)cc1	.	?	.	.	/
CSC1=NSC2=NC(=O)/C(=C\c3coc4ccccc4c3=O)C(=N)N12	.	.	28µM	.	.
CCOC(=O)CNC(=O)CSc1nc2sc(C)c(C)c2c(=O)n1C	.	.	.	.	?
O=[N+]([O-])c1cc(-c2ccccc2)cc([N+](=O)[O-])c1O	/	/	.	/	/
C=CCSc1nnc(NC(=O)CCNC(=O)c2ccccc2Cl)s1	/	/	.	/	/
COc1ccccc1CNC(=O)CS(=O)Cc1nc(-c2ccccc2C)oc1C (configuration not stated)	.	/	.	.	5.22µM
O=C(NCCc1ccccc1)C1CCC(=O)N1CCc1ccccc1 (configuration not stated)	.	.[0.00184 µM]	.	.	.
CN(C)c1cc(-c2cccc(C(F)(F)F)c2)oc(=O)c1Cl	/	/	.	/	/
Cc1cc(C)cc(OCC(=O)OCCN2C(=O)c3ccccc3C2=O)c1	.	/	.	.	.
Cc1ccc2c(c1)C1CN(C)CCC1N2S(=O)(=O)c1cc(C(F)(F)F)ccc1Cl (configuration not stated)	/	9.28µM	.	.	.
Cc1ccc(/C=N/NC(=O)c2nnn(-c3nonc3N)c2-c2ccc3c(c2)OCO3)s1	.	0.262µM	.	.	?
CN(C)C1C(=O)C(C(N)=O)=C(O)C2(O)C(=O)C3=C(O)c4c(O)cccc4C(C)(O)C3C(O)C12 (configuration not stated)	.	?	.[18.4 µM]	.	2.62µM
CCOc1ccc(NC(=O)C(CC)NC(=O)c2ccccc2CO)cc1 (configuration not stated)	.	/	.	.	/
CC1(C(=O)NS(=O)(=O)c2cccc(C#N)c2)CCN1C(=O)Cc1ccccc1 (configuration not stated)	/	/	.	/	/
Cc1ccc(Cn2c(=O)c3c(nc4n3CCCN4Cc3ccccc3)n(C)c2=O)cc1	.	.	.	.	.
Cc1cccc(Nc2nnc(SCC3CCCCO3)s2)c1C (configuration not stated)	.	?	.	.	12µM
O=C(O)c1[nH]c(=O)[nH]c(=O)c1CN1CCCCC1	.	/	/	/	/
SMILES	NS1 inh	Pf growth 48h	RE007 growth inh	SARS PLP yeast	Pf growth 96h
O=C(CN1CCOCC1)Nc1cc(C(F)(F)F)ccc1Cl	/	?	.	.	12µM
COC(=O)C1=C(C)N(CCc2ccc(OC)c(OC)c2)C(=O)/C1=C\c1ccc(O)cc1	.	11.7µM	/	.	.
OC[C@H](CCc1c[nH]c2ccccc12)c1c[nH]c2ccccc12	.	/	/	/	/
Cc1ccc(C)c(-c2cc(C(=O)Nc3sc(C)c(C)c3C(N)=O)c3ccccc3n2)c1	.	?	.	.	10.4µM
CCCCn1c(SCC(=O)Nc2ccc(OC)cc2)nc2ccc(N3CCOCC3)cc2c1=O	.	?	.[3.69 µM]	.	?
Cc1cc(C)nc(NC(=O)/C=C/c2ccccc2Cl)n1	.	.	.	.	.
CC(C)(C)c1ccc(NC(=O)c2c(F)cccc2Cl)cc1	.	?	?	.	9.3µM
COc1ccc(CCNC(=O)CS(=O)Cc2nc(-c3cccs3)oc2C)cc1OC (configuration not stated)	.	?	.	.	8.28µM
Cc1cccc(NC(=O)C(CC(C)C)NC(=O)C2CCC(C)CC2)n1 (configuration not stated)	/	.	.	.	?
Cc1ccc(OCC(=O)OCCN2C(=O)c3ccccc3C2=O)cc1C	.	.	.	.	1.85µM
Cc1ccccc1Cn1c(=O)c2c(nc3n2CCCN3Cc2ccccc2)n(C)c1=O	.	/	.	/	/
COc1ccccc1NC(=O)CSC1=NC(=O)C(NC(C)=O)C(=O)N1 (configuration not stated)	.	.	.	.	0.83µM
CCOc1ccc(C(=O)N[C@H](C(=O)Nc2cccc(S(=O)(=O)N3CCCCC3)c2)C(C)C)cc1	.	?	.	.	10µM
O=C1C[C@H]2OCC=C3CN4CC[C@@]5(C(=O)O)[C@H](N1)C2[C@H]3C[C@H]45 (some centres not stated)	.	/	/	/	/
Cc1onc(-c2ccccc2)c1C(=O)N(CC(C)C)c1c(N)n(CC(C)C)c(=O)[nH]c1=O	/	.	.	.	.
CCN1C=C(Cc2cccs2)C2=C(C1)C(c1cccs1)C(C#N)=C(N)O2 (configuration not stated)	.	?	.	.	.
Cc1ccc(CCNC(=O)CS(=O)Cc2nc(-c3cccs3)oc2C)cc1 (configuration not stated)	.	.	.	.	.
CCn1c(=O)n(CC)c2cc(N3CCCC3)c(NC(=O)c3ccc(OC)c(Br)c3)cc21	.	13µM	.	.	.
COC(=O)[C@@]1(Cc2ccc(OC)cc2)[C@H]2c3cc(C(=O)N4CCCC4)n(Cc4cc(C)n(C)n4)c3C[C@H]2CN1C(=O)c1ccccc1	/	/	.	/	/
CCN(c1ccc(OC)cc1)S(=O)(=O)c1ccc(-c2ccc(=O)[nH]n2)o1	.	.	.	.	.
CC1(C)Oc2ccc3ccc(=O)oc3c2-c2cn[nH]c21	.	?	.	.	9.3µM
Cc1ccc2c(c1)C1CN(C)CCC1N2S(=O)(=O)c1cccc(C(F)(F)F)c1 (configuration not stated)	/	?	.	.	?
COc1ccc(N(C)S(=O)(=O)c2cccc(C(=O)Nc3nc4ccccc4[nH]3)c2)cc1	/	?	.	.	?
CCOc1ccc(CCNC(=O)CCn2cccc2)cc1OCC	.	?	.	.	1.7µM
O=[As]O[As]=O (configuration not stated)	/	1.9µM	/	/	1.9µM
SMILES	NS1 inh	Pf growth 48h	RE007 growth inh	SARS PLP yeast	Pf growth 96h
CCOc1ccc(C(=O)OC2CCCN(C)C2)cc1 (configuration not stated)	.	.	.	.	10.4µM
C/C(N=NC(=[SH+])SCc1ccccc1)=C1\C=CC=CN1.[Cl][Cu]	.	/	/	/	/
CCN(CC)CCOc1ccc(C(O)(Cc2ccc(Cl)cc2)c2ccc(C)cc2)cc1 (configuration not stated)	/	13.5µM	/	/	9.53µM
O=C(Nc1ccc(F)c(Cl)c1)C1CC(=O)n2c(nc3ccccc32)N1 (configuration not stated)	.	4.7µM	.	.	.
O=C(COc1ccc(S(=O)(=O)N2CCOCC2)cc1Cl)NCc1ccc2c(c1)OCO2	/	/	.	/	/
CN1CCN(C2CCCCCC2)CC1	.	.	.	.	.
CCOc1ccc(CCNC(=O)CN2C(=O)CCSc3ccccc32)cc1OCC	.	.	.	.	0.19µM
CCOC(=O)c1c(NS(=O)(=O)c2ccccc2)n(CCCOC)c2nc3ccccc3nc12	.	10µM	.	.	.
O=C(NCCc1nc2ccccc2[nH]1)c1cc([N+](=O)[O-])cc([N+](=O)[O-])c1	.	4.7µM	.	.	?
COc1ccc(C)cc1NC(=O)c1cccc(-c2ccc(OC(C)=O)cc2)c1	.	.	.	.	.
CCC(C)NC(=O)c1ccc(CSCc2ccc(Cl)cc2)o1 (configuration not stated)	.	?	.	.	.
Cc1ccc(CSc2nnc([C@@H]3CCCN3C(=O)OC(C)(C)C)o2)cc1	.	?	.	.	?
